Reference: ChEMBL document CHEMBL3433997, “St. Jude Leishmania screening dataset” (2016)

What was measured:
Type in all cases: functional
[1] = target: Solute carrier family 2, facilitated glucose transporter member 1 (Homo sapiens) (UniProt P11166); experiment: ST_JUDE_LEISH: Cytotoxicity at 2uM final concentration against transgenic Leishmania Mexicana promastigotes LmGLUT1 that are glucose transport deficient and complemented with the human glucose transporter GLUT1. Activity is measured by DNA content using SYBR green in vitro
Solute carrier family 2, facilitated glucose transporter member 1 (Homo sapiens), sequence (P11166 whole entry): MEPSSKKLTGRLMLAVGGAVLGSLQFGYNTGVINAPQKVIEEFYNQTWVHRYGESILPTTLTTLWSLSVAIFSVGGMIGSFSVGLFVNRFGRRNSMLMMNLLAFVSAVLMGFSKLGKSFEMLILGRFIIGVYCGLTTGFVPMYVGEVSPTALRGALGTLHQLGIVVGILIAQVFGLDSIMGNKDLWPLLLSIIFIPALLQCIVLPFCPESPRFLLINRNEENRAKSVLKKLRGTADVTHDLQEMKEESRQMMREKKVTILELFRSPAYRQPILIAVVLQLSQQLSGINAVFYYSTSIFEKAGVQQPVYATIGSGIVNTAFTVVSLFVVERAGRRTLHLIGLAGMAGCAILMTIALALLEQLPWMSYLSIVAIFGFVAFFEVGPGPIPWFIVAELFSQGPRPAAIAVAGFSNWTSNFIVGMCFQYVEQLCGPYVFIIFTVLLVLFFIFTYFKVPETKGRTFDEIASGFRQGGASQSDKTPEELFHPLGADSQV

[2] = target: Hexose transporter 1 (Plasmodium falciparum) (UniProt O97467); experiment: ST_JUDE_LEISH: Cytotoxicity at 2uM final concentration against transgenic Leishmania Mexicana promastigotes LmPfHT that are glucose transport deficient and complemented with the Plasmodium falciparum hexose transporter. Activity is measured by DNA content using SYBR green in vitro
[3] = target: Glucose transporter (Leishmania mexicana) (UniProt O61059); experiment: ST_JUDE_LEISH: Cytotoxicity at 2uM final concentration against transgenic Leishmania Mexicana promastigotes LmGT2 that are glucose transport deficient and complemented with the L. Mexicana glucose transporter 2. Activity is measured by DNA content using SYBR green in vitro

SMILES | inhibition [1] [%] | inhibition [2] [%] | inhibition [3] [%]
COc1ccc(Nc2ncc3c(-c4ccc(NC(=O)c5cccc(C(F)(F)F)c5)cc4)c[nH]c3n2)cc1OC | 0.57 | -0.05 | -0.51
O=C(/C=C/c1ccc(Cl)c(Cl)c1)NCCCCCN1CCN(C(=O)Nc2ccc(Cl)c(C(F)(F)F)c2)CC1 | 2.17 | 0.61 | -1.28
COc1ccc(N2CCc3c(-c4cccc5cnccc45)cc(C)nc32)c(C)c1 | -0.79 | 0.13 | -0.88
CN1CCCN(Cc2cccc(-c3cccc(NC(=O)c4cccc(C#N)c4)c3)c2)CC1 | 12.8 | 11.4 | 10.3
CC(C#N)Cc1ccc(-c2cnc(N)c3cc(-c4ccnc(N)n4)ccc23)cc1 (stereo not drawn) | 5.38 | 3.48 | -0.93
CN(C)c1ccc(/N=C2/N/C(=N/c3ccc(N(C)C)cc3)c3ccccc32)cc1 | 4.81 | 6.38 | 3.25
